Data: the OligoGym collection

What follows are sequences tested against ZNRF2 (assay: pooled miR-30 sensor sort-seq; sequence = guide strand). Settings: shRNA.
Further: reference of the scale not given here.

Row | Sequence | sensor-assay potency score (higher = more potent)
1 | TTAAACACATTACAAGATGCAA | -0.454
2 | TTGTTAAACACATTACAAGATG | -1.34
3 | TAAACACATTACAAGATGCAAA | -1.15
4 | TTGTCAAGACAAGAAAACCTAT | -0.902
5 | TCGTGCTATAGTATCTCCCTGC | 0.0677
6 | TGCATAGACAAGGCAGTCGTGC | -0.863
7 | TTACTTCAAACCATTCATCTAT | 0.146
8 | ATAGACAAGGCAGTCGTGCTAT | 0.0716
9 | TACTTCAAACCATTCATCTATG | -0.758
10 | TTATGATATATGCATAGACAAG | -1.91
11 | TTTATCAGTATTACCTATGTAG | 0.361

The sequences below were run against ZSCAN21 in the same assay as above. Settings: shRNA.

Row | Sequence | sensor-assay potency score (higher = more potent)
12 | TGGATCTTGAGCGAACTCCTGC | -0.804
13 | TAGGAACTGATTCTCTACCTTT | 0.143
14 | TTTCTCTTCTTTCTCCTCGACT | -0.944
15 | TAATGTTTCTTCCTTAACTAGA | -0.759
16 | TGATACAAACTCTATCACCGGA | 0.695
17 | TAAAACAACGACAACAACAGGA | 0.555
18 | TAGACTGGATACACGTCTGTTT | -0.362
